The whole screen tested about 190,000 compounds, of which about 400 (0.21%) were called active. Another 2% or so got no clear call; they are omitted. This is one part of a sample in which actives are shown more often than they occur.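 How the source made its calls: active means percent activity GTP binding at least 20 points away from the 100% baseline, either down as inhibitor or up as activator; inconclusive means compound flagged as likely green fluorescent from well-wide comparison; inactive means the rest.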

We go through 97 molecules from PubChem BioAssay AID761 (NMMLSC, 2007).

The assay deals with Cell division control protein 42 homolog (Homo sapiens) (UniProt P60953). In words: modulators of GTP binding to wildtype Cdc42, primary screen, biochemical, multiplex bead flow cytometry, Bodipy-GTP (AID 761).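 Further: median bead fluorescence of bound Bodipy-FL-GTP at 100 nM; 0% = excess unlabeled GTP control and 100% = no compound control; below 100% means less GTP binding so inhibitor and above means activator.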 As to conditions: GST-Cdc42 beads, at 10 µM, actives lie on both sides. (In general: In flow cytometry, cells or beads pass a laser one at a time.)
Chain of Cell division control protein 42 homolog (Homo sapiens) (P60953 whole entry, looked up): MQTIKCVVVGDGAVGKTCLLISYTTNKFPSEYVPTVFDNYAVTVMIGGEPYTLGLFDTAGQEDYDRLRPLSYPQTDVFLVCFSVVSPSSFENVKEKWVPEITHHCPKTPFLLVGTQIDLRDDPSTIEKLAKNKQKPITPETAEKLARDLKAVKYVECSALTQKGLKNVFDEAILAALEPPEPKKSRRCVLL
Take `CCS(=O)(=O)c1ccc(C(=O)NC)c(Cl)c1Cl`: the percent activity (GTP binding) is 91% (inactive).
Take `CCn1nc(C)c(CN2CCN(Cc3ccc(OC)c(C)c3C)C(CCO)C2)c1C` (configuration not stated): the percent activity (GTP binding) was 97% (inactive).
For the molecule `CCNC(=O)COc1cc(C)c(Br)c(C)c1`, the percent activity (GTP binding) was 105% (inactive).
Take `Cc1cc(NC(=O)CN2C(=O)NC(C)(CCc3ccccc3)C2=O)no1` (configuration not stated): the percent activity (GTP binding) was 96% (inactive).
`CC(=O)C1=C(C)NC2=C(C(=O)CC(C)(C)C2)C1C` (configuration not stated): the percent activity (GTP binding) was 96% (inactive).
Take `CC(=O)Nc1ccc(S(=O)(=O)Nc2ccc(-c3ccc4nnc(C)n4n3)cc2)cc1`: the percent activity (GTP binding) is 89% (inactive).
`O=C1Nc2cc(Cl)c(Cl)cc2N(O)N1c1ccccc1Cl`: the percent activity (GTP binding) was 92% (inactive).
For the molecule `COc1ccccc1NC(=O)C1=C(C)NC(=O)NC1c1ccc(C)s1` (configuration not stated), the percent activity (GTP binding) was 93% (inactive).
`O=C(/C=C/c1ccccc1[N+](=O)[O-])OC1CCCCC1=O` (configuration not stated): the percent activity (GTP binding) was 97% (inactive).
In the case of `O=C(Cc1ccc(F)cc1)N1CCN=C1SCc1cccc([N+](=O)[O-])c1`, the percent activity (GTP binding) is 96% (inactive).
Consider `OCCC1CN(Cc2cccn2-c2nccs2)CCN1CCc1ccccc1` (configuration not stated), for which the percent activity (GTP binding) is 95% (inactive).
With `Cc1nc2nc[nH]n2c(=O)c1C/C=C/c1ccccc1` the figure was 89% (inactive).
As to `O=C(Nc1ccc2c(c1)CCC2)c1ccc(Br)s1`, the percent activity (GTP binding) is 98% (inactive).
With `Cc1ccc(C(=O)OC(C)CN2CCOCC2)cc1` (configuration not stated) the figure was 99% (inactive); with `O=C(Cn1cnc([N+](=O)[O-])n1)NCCc1ccccc1`, 97% (inactive); with `O=C(Nc1ccc(Cl)cc1)C1c2cccc[n+]2CC(=O)N1Cc1ccc2c(c1)OCO2` (configuration not stated), 99% (inactive).
On to `O=C(Nc1cccnc1)c1ccc(Cl)c([N+](=O)[O-])c1`, for which the percent activity (GTP binding) is 96% (inactive).
Regarding `CCCN(CCC)c1ccc(C(O)c2nnc(-c3ccccc3)o2)cc1` (configuration not stated), the percent activity (GTP binding) is 95% (inactive).
As to `COc1ccc(-c2nc3cnccn3c2NC(C)(C)CC(C)(C)C)cc1O`, the percent activity (GTP binding) is 101% (inactive).
As to `CCOC(=O)c1ccccc1NC(=O)CSc1nc2ccccc2c(=O)[nH]1`, the percent activity (GTP binding) was 92% (inactive).
For `CCn1c(-c2cccnc2Cl)nc2cc(C)c(C)cc21`, the percent activity (GTP binding) is 99% (inactive).
Consider `COc1ccc(CN(C)Cc2nc3cc(OC)c(OC)cc3c(=O)[nH]2)c(OC)c1`, for which the percent activity (GTP binding) is 105% (inactive).
Turning to `O=C(NCc1cccs1)c1cc(-c2ccccn2)nc2ccc(Br)cc12`, the percent activity (GTP binding) was 98% (inactive).
With `O=C(O)c1n[nH]nc1-c1ccccc1` the figure was 99% (inactive); with `CN(c1ccccc1)S(=O)(=O)c1ccc(Cl)c(C(=O)OCC(=O)N2CCOCC2)c1`, 96% (inactive); with `O=C(c1cccc([N+](=O)[O-])c1)N1CCN(C(=O)c2ccco2)CC1`, 94% (inactive).
In the case of `Cc1cccc(C(=O)OC(C)CN2CCN(C)CC2)c1` (configuration not stated), the percent activity (GTP binding) is 101% (inactive).
Take `CC(=O)Nc1ccccc1NC(=O)c1cc(C)cc(C)c1`: the percent activity (GTP binding) was 98% (inactive).
For the molecule `Cc1cccc2cc(CN(Cc3cccs3)C(c3nnnn3C3CCCC3)C(C)C)c(=O)[nH]c12` (configuration not stated), the percent activity (GTP binding) is 72% (active).
As for `Cc1cc(C)cc(NC(=O)Cn2cnc3c(nnn3Cc3ccc(F)cc3)c2=O)c1`, the percent activity (GTP binding) is 93% (inactive).
For `COc1cc(/C=C/C(=O)OCC(=O)N2CCOCC2)ccc1OCC#N`, the percent activity (GTP binding) is 97% (inactive).
As for `Cc1ccc(S(=O)(=O)NC(C(=O)N2CCOCCOCCOCCOCC2)c2ccccc2)cc1` (configuration not stated), the percent activity (GTP binding) is 100% (inactive).
For the molecule `Nc1[nH]c(=S)nc2nc(-c3ccccc3)c(-c3ccccc3)nc12`, the percent activity (GTP binding) was 78% (active).
With `c1ccc(-n2nnnc2-c2cccnc2)cc1` the figure was 95% (inactive).
As to `Cc1ccc(NC(=S)NC(=O)c2ccc(-c3ccccc3)cc2)c(C)c1`, the percent activity (GTP binding) was 99% (inactive).
In the case of `O=C(CSc1ncnc2c1nnn2Cc1ccc(F)cc1)NC1CCCC1`, the percent activity (GTP binding) was 96% (inactive).
With `CN(CC(=O)Nc1ccccc1[N+](=O)[O-])Cc1ccc(Br)cc1` the figure was 98% (inactive); with `O=C(Nc1ccc([N+](=O)[O-])cc1)C1CC12CCC2` (configuration not stated), 96% (inactive).
With `C/C(Cn1nnc2ccccc21)=N\OC(=O)c1cc(F)c(F)cc1Cl`, the percent activity (GTP binding) is 89% (inactive).
On to `C=CCn1c(CCNC(=O)c2ccccc2F)nnc1SCC(=O)Nc1ccc(OC)cc1`, for which the percent activity (GTP binding) was 96% (inactive).
On to `O=C(NN=C1CCC(=NNC(=O)c2cccnc2)CC1)c1cccnc1`, for which the percent activity (GTP binding) was 96% (inactive).
On to `COc1cccc(-n2nc(C(=O)N3CCN(Cc4ccccc4)CC3)c3ccccc3c2=O)c1`, for which the percent activity (GTP binding) is 96% (inactive).
In the case of `C=CCN(CC=C)S(=O)(=O)c1ccc(C(=O)Nc2sc3c(c2C(N)=O)CCCCC3)cc1`, the percent activity (GTP binding) is 104% (inactive).
With `CCNC(=O)COC(=O)CCNC(=O)c1cccc(C)c1` the figure was 102% (inactive); with `Cc1ccc2c(c1)C1CN(C)CCC1N2C(=S)Nc1ccc(Cl)cc1Cl` (configuration not stated), 97% (inactive).
Turning to `COc1ccc(C)cc1NC(=O)CSc1nnc(CC(=O)Nc2ccccc2F)n1C`, the percent activity (GTP binding) is 101% (inactive).
On to `O=C(/C=C/c1ccc(Cl)cc1Cl)c1cccnc1`, for which the percent activity (GTP binding) is 88% (inactive).
Turning to `CCOC(=O)c1nc(Nc2ccc(C(=O)OC)cc2)c2ccccc2n1`, the percent activity (GTP binding) was 74% (active).
Take `OCCC1CN(Cc2ccccc2-c2ccco2)CCN1Cc1ccsc1` (configuration not stated): the percent activity (GTP binding) is 92% (inactive).
On to `O=C(CC1Nc2ccccc2NC1=O)Nc1ccccc1NC(=O)CC1Nc2ccccc2NC1=O` (configuration not stated), for which the percent activity (GTP binding) is 99% (inactive).
Turning to `Cc1ccc(Cl)cc1NC(=O)COC(=O)CC(C)(C)C`, the percent activity (GTP binding) was 90% (inactive).
Take `O=C(c1ccc(OC2CCN(Cc3ccccn3)CC2)cc1)N1CCCCCC1`: the percent activity (GTP binding) was 96% (inactive).
Turning to `O=C(CSc1ccccc1)Nc1ccc(NC(=O)c2ccco2)cc1`, the percent activity (GTP binding) was 100% (inactive).
Regarding `O=C(CCl)N(Cc1cccc([N+](=O)[O-])c1)c1cccc(Cl)c1`, the percent activity (GTP binding) was 96% (inactive).
With `CC(=O)NC1C(OCc2ccccc2)OC(COC(C)=O)C(OC(C)=O)C1OC(C)=O` (configuration not stated) the figure was 104% (inactive); with `CSc1ncccc1C(=O)NC1CCCCCC1`, 96% (inactive); with `Cc1ccc(CSc2nc3[nH]ncc3c(=O)[nH]2)cc1`, 76% (active).
Consider `CN(CCOc1ccccc1)Cc1nc2cc(Cl)ccc2c(=O)[nH]1`, for which the percent activity (GTP binding) was 93% (inactive).
As for `Cc1ccccc1NC(=S)NNC(=O)c1cccc(Br)c1`, the percent activity (GTP binding) is 91% (inactive).
Turning to `Cc1ccc(C)c(-n2nnnc2SCC(=O)c2c(N)n(C)c(=O)n(C)c2=O)c1`, the percent activity (GTP binding) was 93% (inactive).
With `O=C(CSc1nnnn1-c1ccc(O)cc1)N1N=C(c2ccc3ccccc3c2)CC1c1ccccc1` (configuration not stated) the figure was 98% (inactive); with `N/C(=N\OC(=O)c1ccc([N+](=O)[O-])cc1)c1ccccn1`, 96% (inactive).
With `CCOC(=O)CSc1nc2c(sc(=S)n2CCc2ccccc2)c(=O)n1Cc1ccco1` the figure was 99% (inactive); with `O=C(CN1CCC(O)(c2ccccc2)CC1)Nc1ccc2c(c1)OCCO2`, 97% (inactive).
In the case of `COc1ccc(C(=O)C2CCCN(C(=O)c3cc4nc(C)cc(C)n4n3)C2)cc1F` (configuration not stated), the percent activity (GTP binding) was 99% (inactive).
Consider `COc1cccc(OC)c1C(=O)OCC(=O)/C(C#N)=C(\C)N`, for which the percent activity (GTP binding) is 95% (inactive).
For `COC(=O)c1cc(NC(=O)CN2CCN(C(C)=O)CC2)cc(C(=O)OC)c1`, the percent activity (GTP binding) was 99% (inactive).
For `Cc1cc(NC(=O)CSc2nccn2-c2ccc([N+](=O)[O-])cc2)no1`, the percent activity (GTP binding) is 96% (inactive).
Take `Cc1ccc(/C([O-])=C(/C(=S)NCc2ccco2)[n+]2ccccc2)cc1[N+](=O)[O-]`: the percent activity (GTP binding) is 95% (inactive).
With `CCN(C(=O)COC(=O)/C=C/c1nc2ccccc2s1)C1CCS(=O)(=O)C1` (configuration not stated) the figure was 93% (inactive); with `COCCSc1nnc(NC(=O)c2cc(OC)c(OC)cc2[N+](=O)[O-])s1`, 102% (inactive); with `Fc1cccc(Cc2noc(CN3CCN(c4cnccn4)CC3)n2)c1`, 101% (inactive).
Regarding `COC(=O)c1c(NC(=O)CCCC(=O)O)sc2c1CCCCC2`, the percent activity (GTP binding) was 97% (inactive).
Take `Cc1nc(N2CCC(C)CC2)c2c(C)c(C(=O)Nc3cc(F)ccc3C)sc2n1`: the percent activity (GTP binding) is 92% (inactive).
With `Cc1cc(C)n(-c2ccc(C(=O)O)cc2[N+](=O)[O-])n1` the figure was 98% (inactive).
In the case of `COc1cc(/C=N/Nc2ccc(C)cc2)cc(Br)c1O` it was 100% (inactive); in that of `COc1ccc(/C=N/Nc2ncnc3sc4c(c23)CCCC4)cc1O`, 73% (active).
As to `COc1ccc(NC(=O)c2c(SC)nsc2SC)cc1`, the percent activity (GTP binding) is 105% (inactive).
In the case of `O=C(Cc1ccc(F)cc1)N/N=C/c1ccc2c(c1)OCO2` it was 97% (inactive); in that of `O=C(c1ccccc1Cl)N(Cc1ccccc1F)N1C(=O)CCCC1=O`, 98% (inactive).
In the case of `O=C(O)/C=C/c1ccc(OCCCF)cc1` it was 101% (inactive); in that of `Cc1ccc(Nc2c(F)c(F)c(F)c(F)c2C(=O)O)c(C)c1`, 134% [activator] (active); in that of `Cc1cccc2cc(CN(Cc3ccc4c(c3)OCO4)Cc3nnnn3C3CCCC3)c(=O)[nH]c12`, 94% (inactive).
Regarding `COc1ccc(NC(=O)CSc2nnc(-c3ccccc3F)n2C2CC2)cc1S(N)(=O)=O`, the percent activity (GTP binding) was 97% (inactive).
Consider `COc1ccccc1C(=O)CSc1cccc[n+]1[O-]`, for which the percent activity (GTP binding) was 94% (inactive).
As for `CCOc1ccc(N(CC(=O)NCCc2ccc(OC)cc2)S(C)(=O)=O)cc1`, the percent activity (GTP binding) is 100% (inactive).
With `O=C(NCC1CCN(Cc2ccccc2Cl)CC1)Nc1cccc(Cl)c1` the figure was 106% (inactive); with `COc1ccccc1N1CCN(C(=O)c2ccc(Cl)c(S(=O)(=O)N3CCCC3)c2)CC1`, 100% (inactive).
As for `CCCSc1nc2[nH]ncc2c(=O)[nH]1`, the percent activity (GTP binding) was 100% (inactive).
Consider `C=CCN(CC=C)S(=O)(=O)c1ccc(C(=O)Nc2nc3c(s2)CCc2ccccc2-3)cc1`, for which the percent activity (GTP binding) was 138% [activator] (active).
Take `Cc1cc(N/N=C/c2ccccc2F)c2ccccc2n1`: the percent activity (GTP binding) is 96% (inactive).
As to `CC(=O)c1cc(C#N)c(N2CC(C)OC(C)C2)nc1C` (configuration not stated), the percent activity (GTP binding) is 98% (inactive).
On to `Cc1ccccc1CN1C[C@@H]2C[C@@H](c3ccc4nsnc4c3)N3CCC[C@@]23C1=O`, for which the percent activity (GTP binding) was 101% (inactive).
Take `O=C(CCN1CCN(C/C=C/c2ccccc2)CC1)Nc1cccc(F)c1`: the percent activity (GTP binding) is 98% (inactive).
In the case of `CSc1nc2nc(-c3cccc(C(F)(F)F)c3)ccn2n1` it was 93% (inactive); in that of `Cc1cccc(NC(=O)CSc2nc3[nH]ncc3c(=O)[nH]2)c1`, 97% (inactive); in that of `Cc1ccc(C(=O)CS(C)(=O)=O)cc1`, 104% (inactive).
